Hit rate of the full screen: of about 5,500 compounds, about 2,000 (36%) were called active. About 18% were inconclusive and are not listed. No stated cut-off is given here; in the data, active means normalized growth mostly below about 0.91 (no sharp cut-off); inconclusive means no clear call, values can overlap the other calls; inactive means mostly above about 0.92. The list shows a part of the results.
Test: chemical genetic growth profiling, strain panel (AID 1159580);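 further: tested at 20 µM; growth read once vehicle control cultures reached saturation at 30 °C; 1 = growth at the plate median or of vehicle wells; lower values mean less growth of the strain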
Conditions: growth OD
[1] = S. cerevisiae deletion strains, locus YDR150W, strain NUM1, active compounds read low
[2] = S. cerevisiae deletion strains, locus YMR307W, strain GAS1, active compounds read low
[3] = S. cerevisiae deletion strains, locus YNL322C, strain KRE1, active compounds read low

Measured: normalized growth

Cc1ccc2cc3c(ccc4ccccc43)c3c2c1CC3
inactive: S. cerevisiae deletion strains, locus YAL013W, strain DEP1, active compounds read low 0.998 | S. cerevisiae deletion strains, locus YBR021W, strain FUR4, active compounds read low 0.988 | S. cerevisiae deletion strains, locus YBR229C, strain ROT2, active compounds read low 0.982 | S. cerevisiae deletion strains, locus YCL029C, strain bik1, active compounds read low 0.954 | S. cerevisiae deletion strains, locus YDL035C, strain GPR1, active compounds read low 0.916 | S. cerevisiae deletion strains, locus YDL074C, strain BRE1, active compounds read low 0.963 | S. cerevisiae deletion strains, locus YDL101C, strain DUN1, active compounds read low 0.973 | S. cerevisiae deletion strains, locus YDL134C, strain PPH21, active compounds read low 0.997 | S. cerevisiae deletion strains, locus YDL185W, strain tfp1, active compounds read low 0.99 | S. cerevisiae deletion strains, locus YDR101C, strain arx1, active compounds read low 0.96 | [1] 1 | S. cerevisiae deletion strains, locus YDR388W, active compounds read low 0.96 | S. cerevisiae deletion strains, locus YEL061C, strain CIN8, active compounds read low 0.994 | S. cerevisiae deletion strains, locus YER110C, active compounds read low 0.952 | S. cerevisiae deletion strains, locus YER155C, strain BEM2, active compounds read low 0.997 | S. cerevisiae deletion strains, locus YER167W, strain BCK2, active compounds read low 0.917 | S. cerevisiae deletion strains, locus YGL078C, strain dbp3, active compounds read low 1 | S. cerevisiae deletion strains, locus YGL248W, strain PDE1, active compounds read low 0.981 | S. cerevisiae deletion strains, locus YGR078C, strain PAC10, active compounds read low 0.957 | S. cerevisiae deletion strains, locus YGR135W, strain pre9, active compounds read low 0.924 | S. cerevisiae deletion strains, locus YGR229C, strain SMI1, active compounds read low 0.841 | S. cerevisiae deletion strains, locus YGR252W, strain gcn5, active compounds read low 0.922 | S. cerevisiae deletion strains, locus YHR079C, strain IRE1 (second series), active compounds read low 0.954 | S. cerevisiae deletion strains, locus YHR094C, strain hxt1, active compounds read low 0.981 | S. cerevisiae deletion strains, locus YHR129C, strain ARP1, active compounds read low 0.983 | S. cerevisiae deletion strains, locus YHR200W, strain rpn10, active compounds read low 0.933 | S. cerevisiae deletion strains, locus YIL066C, strain RNR3, active compounds read low 0.949 | S. cerevisiae deletion strains, locus YIL073C, strain SPO22, active compounds read low 0.906 | S. cerevisiae deletion strains, locus YIL125W, strain kgd1, active compounds read low 0.941 | S. cerevisiae deletion strains, locus YIR030C, strain dcg1, active compounds read low 0.961 | S. cerevisiae deletion strains, locus YJL095W, strain BCK1, active compounds read low 0.828 | S. cerevisiae deletion strains, locus YJL134W, strain LCB3, active compounds read low 0.99 | S. cerevisiae deletion strains, locus YJL168C, strain set2, active compounds read low 0.967 | S. cerevisiae deletion strains, locus YJL187C, strain SWE1 (second series), active compounds read low 0.99 | S. cerevisiae deletion strains, locus YJR043C, strain POL32, active compounds read low 0.993 | S. cerevisiae deletion strains, locus YJR075W, strain HOC1, active compounds read low 0.904 | S. cerevisiae deletion strains, locus YKL009W, strain mrt4, active compounds read low 0.999 | S. cerevisiae deletion strains, locus YKL068W, active compounds read low 0.997 | S. cerevisiae deletion strains, locus YKL085W, strain MDH1 (second series), active compounds read low 0.999 | S. cerevisiae deletion strains, locus YKL085W, strain MDH1, active compounds read low 0.999 | S. cerevisiae deletion strains, locus YKL190W, strain CNB1, active compounds read low 0.958 | S. cerevisiae deletion strains, locus YLR058C, strain SHM2, active compounds read low 0.981 | S. cerevisiae deletion strains, locus YLR102C, strain apc9, active compounds read low 0.983 | S. cerevisiae deletion strains, locus YLR330W, strain CHS5, active compounds read low 0.986 | S. cerevisiae deletion strains, locus YLR342W, strain FKS1 (second series), active compounds read low 0.91 | S. cerevisiae deletion strains, locus YLR371W, strain rom2, active compounds read low 0.974 | S. cerevisiae deletion strains, locus YML016C, strain PPZ1, active compounds read low 0.987 | S. cerevisiae deletion strains, locus YML032C, strain rad52, active compounds read low 0.908 | S. cerevisiae deletion strains, locus YML124C, strain tub3, active compounds read low 0.98 | S. cerevisiae deletion strains, locus YMR078C, strain ctf18, active compounds read low 0.959 | S. cerevisiae deletion strains, locus YMR263W, strain SAP30, active compounds read low 0.986 | [2] 0.711 | S. cerevisiae deletion strains, locus YNL067W, strain RPL9B, active compounds read low 0.985 | S. cerevisiae deletion strains, locus YNL128W, strain TEP1, active compounds read low 0.931 | S. cerevisiae deletion strains, locus YNL153C, strain GIM3, active compounds read low 1.03 | S. cerevisiae deletion strains, locus YNL233W, strain BNI4, active compounds read low 0.933 | S. cerevisiae deletion strains, locus YNL250W, strain rad50, active compounds read low 0.966 | S. cerevisiae deletion strains, locus YNL271C, strain bni1, active compounds read low 0.959 | S. cerevisiae deletion strains, locus YNL298W, strain CLA4, active compounds read low 0.949 | [3] 0.998 | S. cerevisiae deletion strains, locus YNR052C, strain pop2, active compounds read low 0.951 | S. cerevisiae deletion strains, locus YOL006C, strain TOP1, active compounds read low 0.937 | S. cerevisiae deletion strains, locus YOL012C, strain htz1 0.778 | S. cerevisiae deletion strains, locus YOR061W, strain CKA2, active compounds read low 0.98 | S. cerevisiae deletion strains, locus YOR069W, strain VPS5, active compounds read low 0.988 | S. cerevisiae deletion strains, locus YOR136W, strain idh2, active compounds read low 0.927 | S. cerevisiae deletion strains, locus YOR144C, strain elg1, active compounds read low 0.963 | S. cerevisiae deletion strains, locus YOR316C, strain cot1, active compounds read low 0.981 | S. cerevisiae deletion strains, locus YPL055C, strain LGE1, active compounds read low 0.931 | S. cerevisiae deletion strains, locus YPL241C, strain CIN2, active compounds read low 1 | S. cerevisiae deletion strains, locus YPR119W, strain clb2, active compounds read low 0.976 | S. cerevisiae deletion strains, locus YPR141C, strain kar3, active compounds read low 0.983 | S. cerevisiae deletion strains, locus YPR163C, strain tif3, active compounds read low 0.916 | S. cerevisiae deletion strains, locus YPR167C, strain met16, active compounds read low 0.968 | S. cerevisiae deletion strains, strain wtn01, active compounds read low 0.928 | S. cerevisiae strains, strain wild type, active compounds read low 0.97
active: S. cerevisiae deletion strains, locus YDL192W, strain arf1, active compounds read low 0.795 | S. cerevisiae deletion strains, locus YDR162C, strain NBP2, active compounds read low 0.626 | S. cerevisiae deletion strains, locus YDR318W, strain mcm21, active compounds read low 0.884 | S. cerevisiae deletion strains, locus YDR502C, strain sam2, active compounds read low 0.868 | S. cerevisiae deletion strains, locus YGL086W, strain mad1, active compounds read low 0.894 | S. cerevisiae deletion strains, locus YHR030C, strain SLT2, active compounds read low 0.837 | S. cerevisiae deletion strains, locus YKR001C, strain vps1, active compounds read low 0.685 | S. cerevisiae deletion strains, locus YLR039C, strain RIC1, active compounds read low 0.64 | S. cerevisiae deletion strains, locus YLR262C, strain YPT6, active compounds read low 0.568 | S. cerevisiae deletion strains, locus YLR268W, strain sec22, active compounds read low 0.838 | S. cerevisiae deletion strains, locus YLR418C, strain cdc73, active compounds read low 0.532 | S. cerevisiae deletion strains, locus YMR223W, strain ubp8, active compounds read low 0.844 | S. cerevisiae deletion strains, locus YNL307C, strain MCK1, active compounds read low 0.591 | S. cerevisiae deletion strains, locus YOL147C, strain pex11, active compounds read low 0.896 | S. cerevisiae deletion strains, locus YOR184W, strain ser1, active compounds read low 0.559

CCCn1c(C)c(C(=O)c2ccc3ccccc3c2)c2ccccc21
inactive: S. cerevisiae deletion strains, locus YAL040C, strain CLN3, active compounds read low 0.99 | S. cerevisiae deletion strains, locus YCL061C, strain MRC1 (second series), active compounds read low 0.99 | [1] 1.01 | S. cerevisiae deletion strains, locus YDR363W, strain ESC2, active compounds read low 0.96 | S. cerevisiae deletion strains, locus YER002W, strain NOP16, active compounds read low 0.999 | [2] 1.01 | S. cerevisiae deletion strains, locus YNL175C, strain NOP13, active compounds read low 0.974 | S. cerevisiae deletion strains, locus YNL197C, strain WHI3, active compounds read low 0.977 | S. cerevisiae deletion strains, locus YNL224C, strain SQS1, active compounds read low 1 | [3] 0.991 | S. cerevisiae deletion strains, locus YOR083W, strain WHI5 (second series), active compounds read low 0.995
